Laboratory results: PubChem BioAssay (EPA / NIEHS)
Calls of active or inactive are those of the source. The calls were made as follows: active = hit-call score of the fitted dose curve at least 0.9, where 1 is the maximum; inactive = score below 0.9.

Experiments:
[1] = ATG_CRE_CIS: Attagene CIS-FACTORIAL HepG2 Assay for human cAMP Responsive Element (CRE) binding protein 3 (AID 2282926); details: HepG2 CRE cis-reporter, Attagene multiplexed mRNA; actives raise or lower the signal
In short: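 Multiplexed transcription-unit reporters transfected into HepG2; 24 h dosing; RT-PCR/capillary electrophoresis fluorescence read-out; bidirectional fit vs DMSO.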

[2] = target: CCAAT/enhancer-binding protein beta (Homo sapiens) (UniProt P17676); assay: ATG_C_EBP_CIS: Attagene CIS-FACTORIAL HepG2 Assay for human CCAAT/Enhancer Binding Protein (C/EBP) beta (AID 2282927); details: HepG2 Attagene cis-factorial transcription factor reporter; actives raise or lower the signal
In short: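 Following a 24 h incubation with test chemical, transfected HepG2 cells yielded RNA whose reporter transcripts were quantified by RT-PCR and fluorescent capillary electrophoresis, with DMSO serving as baseline for bidirectional fitting.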

[3] = ATG_CMV_CIS: Attagene CIS-FACTORIAL HepG2 Assay for human CMV (Internal Marker) (AID 2282928); details: HepG2 CMV promoter reporter, transcription factor profiling; actives raise or lower the signal;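 also: endpoint acts as a background internal control marker rather than a target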
In short: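 Cell system: HepG2, transiently transfected multiple reporter units under cis promoters. Exposure: 24 h. Detection: RT-PCR, FAM labeling, HpaI digestion, capillary electrophoresis. Analysis: bidirectional, DMSO baseline.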

[4] = ATG_DR4_LXR_CIS: Attagene CIS-FACTORIAL HepG2 Assay for human Liver X Receptor (LXR), DR4 submotif (AID 2282929); details: HepG2 Attagene DR4 cis-reporter, mRNA transcription; actives raise or lower the signal
In short: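 Fluorescence intensity of labelled reporter cDNA fragments, separated by capillary electrophoresis, gives the signal. HepG2 cells bearing cis-regulated reporter constructs were treated 24 h; activity fitted bidirectionally relative to DMSO negative control.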

[5] = target: Aryl hydrocarbon receptor (Homo sapiens) (UniProt P35869); assay: ATG_Ahr_CIS: Attagene CIS-FACTORIAL HepG2 Assay for human Aryl Hydrocarbon Receptor (Ahr) (AID 2282930); details: HepG2 AhR cis-factorial reporter transcription; actives raise or lower the signal
In short: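 Values derive from bidirectional fitting against DMSO negative control. Underlying signal: cis-element reporter mRNA in transiently transfected HepG2, harvested 24 h post-dose and measured by RT-PCR plus capillary electrophoresis.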

[6] = ATG_AP_1_CIS: Attagene CIS-FACTORIAL HepG2 Assay for human Activator Protein 1 (AP-1) (AID 2282931); details: HepG2 Attagene cis-factorial AP-1 reporter mRNA; actives raise or lower the signal
In short: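 Multiplexed HepG2 reporter assay, 24 h dosing. mRNA induction detected by RT-PCR plus capillary electrophoresis. Activity fitted in both directions against DMSO.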

[7] = ATG_AP_2_CIS: Attagene CIS-FACTORIAL HepG2 Assay for human Activator Protein 2 (AP-2) (AID 2282932); details: HepG2 AP-2 cis-reporter, Attagene transcription factor profiling; actives raise or lower the signal
In short: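 HepG2 cells were transiently transfected with multiple cis-promoter reporter transcription units and dosed for 24 h. Reporter mRNA was measured by RT-PCR with capillary electrophoresis fluorescence; bidirectional fits relative to DMSO baseline.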

[8] = ATG_BRE_CIS: Attagene CIS-FACTORIAL HepG2 Assay for human Bone Morphogenetic Protein (BMP) Response Element (BRE) (AID 2282933); details: HepG2 BMP response element reporter, Attagene transcription factor profiling; actives raise or lower the signal
In short: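 Fluorescence-labelled reporter cDNA fragments, separated by capillary electrophoresis, gave the signal for this component of a 52-readout multiplex. HepG2 cells were transfected, exposed to chemicals for 24 h, and compared with DMSO using bidirectional fitting.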

[9] = target: Retinoic acid receptor alpha (Homo sapiens) (UniProt P10276); assay: ATG_DR5_RAR_CIS: Attagene CIS-FACTORIAL HepG2 Assay for human Retinoic Acid Receptor Alpha (RARE), DR5 submotif (AID 2282934); details: HepG2 Attagene cis-factorial RARE DR5 reporter, mRNA; actives raise or lower the signal;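 as to AC50: reporter responds to endogenous RAR alpha beta and gamma in HepG2 not RARA alone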
In short: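 Endpoint fitted in both directions relative to DMSO as negative control. It reflects DR5 cis-element reporter mRNA induction in transiently transfected HepG2 cells, measured 24 h after dosing through RT-PCR and fluorescent capillary electrophoresis.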

[10] = target: Transcription factor E2F1 (Homo sapiens) (UniProt Q01094); assay: ATG_E2F_CIS: Attagene CIS-FACTORIAL HepG2 Assay for human E2F Transcription Factor 1 (AID 2282935); details: HepG2 Attagene cis-reporter, E2F reporter RNA transcripts; actives raise or lower the signal
In short: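 HepG2 cells transiently transfected with multiplexed cis-element reporter units, dosed for 24 h. Reporter mRNA measured by RT-PCR, 6-FAM primer-extension labeling, HpaI digestion and capillary electrophoresis; bidirectional fit versus DMSO baseline.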

Measured: AC50

Sequence of Transcription factor E2F1 (Homo sapiens) (Q01094 whole entry, looked up): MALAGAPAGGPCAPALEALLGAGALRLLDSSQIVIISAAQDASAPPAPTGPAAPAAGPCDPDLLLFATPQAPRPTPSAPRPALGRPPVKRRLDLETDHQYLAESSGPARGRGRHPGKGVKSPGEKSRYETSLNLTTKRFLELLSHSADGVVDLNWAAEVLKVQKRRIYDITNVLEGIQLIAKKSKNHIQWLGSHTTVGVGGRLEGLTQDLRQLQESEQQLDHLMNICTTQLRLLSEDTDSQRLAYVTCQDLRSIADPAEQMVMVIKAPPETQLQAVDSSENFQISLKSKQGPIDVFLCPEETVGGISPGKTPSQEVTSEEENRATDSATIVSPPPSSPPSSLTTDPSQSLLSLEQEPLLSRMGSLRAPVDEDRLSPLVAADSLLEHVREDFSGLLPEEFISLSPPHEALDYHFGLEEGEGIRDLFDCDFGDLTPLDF
Sequence of Retinoic acid receptor alpha (Homo sapiens) (P10276 whole entry, looked up): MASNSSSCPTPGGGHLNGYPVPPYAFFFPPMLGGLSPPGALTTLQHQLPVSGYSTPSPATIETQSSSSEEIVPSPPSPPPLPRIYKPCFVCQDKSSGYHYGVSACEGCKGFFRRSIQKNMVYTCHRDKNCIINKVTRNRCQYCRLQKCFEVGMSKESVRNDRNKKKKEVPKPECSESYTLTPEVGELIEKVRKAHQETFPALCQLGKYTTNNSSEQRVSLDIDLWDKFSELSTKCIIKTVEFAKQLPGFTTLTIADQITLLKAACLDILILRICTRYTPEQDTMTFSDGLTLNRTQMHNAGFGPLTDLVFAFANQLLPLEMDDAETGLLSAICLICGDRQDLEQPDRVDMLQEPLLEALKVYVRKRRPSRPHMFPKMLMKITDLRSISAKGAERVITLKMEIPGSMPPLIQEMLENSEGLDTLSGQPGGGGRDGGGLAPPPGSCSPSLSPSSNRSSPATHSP
Sequence of CCAAT/enhancer-binding protein beta (Homo sapiens) (P17676 whole entry, looked up): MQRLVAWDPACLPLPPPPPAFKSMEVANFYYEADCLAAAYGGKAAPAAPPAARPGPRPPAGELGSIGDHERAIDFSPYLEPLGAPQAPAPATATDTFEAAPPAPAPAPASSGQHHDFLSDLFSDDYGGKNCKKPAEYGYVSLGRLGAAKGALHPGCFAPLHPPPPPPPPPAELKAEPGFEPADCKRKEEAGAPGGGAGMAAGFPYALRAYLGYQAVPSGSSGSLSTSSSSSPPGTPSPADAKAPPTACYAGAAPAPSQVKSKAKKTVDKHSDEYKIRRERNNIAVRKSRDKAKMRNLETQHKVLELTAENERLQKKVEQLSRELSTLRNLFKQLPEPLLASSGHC
Sequence of Aryl hydrocarbon receptor (Homo sapiens) (P35869 whole entry, looked up): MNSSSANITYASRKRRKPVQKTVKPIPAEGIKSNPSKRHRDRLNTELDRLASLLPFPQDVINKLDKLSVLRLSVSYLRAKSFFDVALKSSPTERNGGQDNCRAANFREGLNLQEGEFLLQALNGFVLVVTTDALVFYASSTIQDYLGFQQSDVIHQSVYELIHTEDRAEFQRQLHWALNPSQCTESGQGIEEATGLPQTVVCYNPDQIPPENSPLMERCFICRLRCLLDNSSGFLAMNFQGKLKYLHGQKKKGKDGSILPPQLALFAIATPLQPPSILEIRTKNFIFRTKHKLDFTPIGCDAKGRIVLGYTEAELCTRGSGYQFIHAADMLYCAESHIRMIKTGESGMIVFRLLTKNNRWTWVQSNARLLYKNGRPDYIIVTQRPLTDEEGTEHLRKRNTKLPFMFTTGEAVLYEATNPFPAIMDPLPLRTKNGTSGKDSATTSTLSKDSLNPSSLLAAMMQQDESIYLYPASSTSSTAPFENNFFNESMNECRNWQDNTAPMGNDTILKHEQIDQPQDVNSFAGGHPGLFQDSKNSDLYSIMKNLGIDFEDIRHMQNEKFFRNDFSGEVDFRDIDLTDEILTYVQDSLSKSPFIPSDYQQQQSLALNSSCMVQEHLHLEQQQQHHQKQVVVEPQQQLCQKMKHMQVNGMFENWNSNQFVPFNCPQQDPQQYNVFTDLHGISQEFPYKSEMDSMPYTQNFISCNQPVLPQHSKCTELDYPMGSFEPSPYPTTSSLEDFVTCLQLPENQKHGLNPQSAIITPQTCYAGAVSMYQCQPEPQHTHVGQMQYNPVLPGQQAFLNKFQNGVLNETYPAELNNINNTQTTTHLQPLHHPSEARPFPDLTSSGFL

O=C(Nc1ccccc1SSc1ccccc1NC(=O)c1ccccc1)c1ccccc1
active: [5] 2.79 µM | [6] 62.4 µM
inactive: all other assays above

c1ccc(-c2ccccn2)nc1
inactive: all assays above

Cc1cc(C)c(C)c(C)c1
inactive: all assays above

O=C(Nc1ccccc1)c1ccccc1O
active: [2] 53.4 µM | [5] 19.1 µM | [6] 27 µM | [8] 30.7 µM
inactive: all other assays above

Nc1cccc(C(F)(F)F)c1
inactive: all assays above

CCCCCCCCc1ccc(Nc2ccc(CCCCCCCC)cc2)cc1
inactive: all assays above

[Cl][Bi]([Cl])([c]1ccccc1)([c]1ccccc1)[c]1ccccc1
active: [1] 6.38 µM | [4] 3.07 µM | [6] 5.85 µM | [8] 6.21 µM
inactive: all other assays above

C=CC(=O)OCC(Br)CBr (stereo not given)
active: [2] 180 µM | [3] 100 µM | [4] 53.4 µM
inactive: all other assays above

NC(=O)C1CO1 (stereo not given)
inactive: all assays above

CCCCC/C=C\C/C=C\CCCCCCCC(=O)OC
active: [6] 132 µM | [8] 126 µM | [9] 71.2 µM
inactive: all other assays above

CC=CC(F)(F)C(F)(F)C(F)(F)F
inactive: all assays above

[Cl][Nd]([Cl])[Cl]
inactive: all assays above

CC(C)c1ccc2c(C(C)C)cc(C(C)C)c(S(=O)(=O)O)c2c1
inactive: all assays above

O=C(c1ccccc1)C1CCC1
inactive: all assays above

O=S(=O)(O)CC(O)CCl (stereo not given)
inactive: all assays above

C=C1[C@H]2CC[C@@H]3[C@H]2C(C)(C)CCC[C@]13C
active: [3] 100 µM
inactive: all other assays above

Cn1c(=O)[nH]c2ncn(C)c2c1=O
inactive: all assays above

O=CN1CCCCC1
inactive: all assays above

CC(=O)OC1C2(C)CCC(C2)C1(C)C (stereo not given)
inactive: all assays above

CC(C)c1ccc2c(c1)CC[C@H]1[C@](C)(CN)CCC[C@]21C
inactive: [1] | [2] | [5] | [7]
active: [3] 5.78 µM | [4] 5.39 µM | [6] 5.99 µM | [8] 5.7 µM | [9] 6.12 µM | [10] 6.03 µM

FC(F)(F)C(=NOCC1OCCO1)c1ccc(Cl)cc1
active: [4] 38.1 µM | [8] 150 µM
inactive: all other assays above

Cc1ccc(C(C)c2ccc(C)c(C)c2)cc1C
active: [3] 40.9 µM | [4] 117 µM | [6] 48.7 µM
inactive: all other assays above

CC(C)CC(O)Cc1ccccc1 (stereo not given)
inactive: all assays above

C=C(C)C(=O)OCC(C)C
inactive: all assays above
